Measured values as given in PubChem BioAssay AID624330 (Southern Research Specialized Biocontainment Screening …, 2012).
Among all 340,000 compounds or so, about 2,100 (0.62%) were called active.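 How the source made its calls: active means first-screen hits whose inhibition reached a set limit at any dose in the follow-up dose series; inconclusive means inhibition above the set first-screen limit but never retested; inactive means the rest.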 Not all results are given here. Measured potencies and affinities stand elsewhere.

These molecules were tested against Rac GTPase-activating protein 1 (Homo sapiens) (UniProt Q9H0H5) (assay: blockers of MgcRacGAP-driven Rac1 GTP hydrolysis – biochemical, ADP Hunter fluorescence, primary and confirmatory, confirmation (AID 624330;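 further: fluorescence reports GDP produced by GAP-driven GTP hydrolysis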)). Conditions: MgcRacGAP-stimulated Rac1 GTP hydrolysis, at 30 µM, active compounds read high, GST-tagged Rac1 F28L mutant substrate.
Chain of Rac GTPase-activating protein 1 (Homo sapiens) (Q9H0H5 whole entry, looked up): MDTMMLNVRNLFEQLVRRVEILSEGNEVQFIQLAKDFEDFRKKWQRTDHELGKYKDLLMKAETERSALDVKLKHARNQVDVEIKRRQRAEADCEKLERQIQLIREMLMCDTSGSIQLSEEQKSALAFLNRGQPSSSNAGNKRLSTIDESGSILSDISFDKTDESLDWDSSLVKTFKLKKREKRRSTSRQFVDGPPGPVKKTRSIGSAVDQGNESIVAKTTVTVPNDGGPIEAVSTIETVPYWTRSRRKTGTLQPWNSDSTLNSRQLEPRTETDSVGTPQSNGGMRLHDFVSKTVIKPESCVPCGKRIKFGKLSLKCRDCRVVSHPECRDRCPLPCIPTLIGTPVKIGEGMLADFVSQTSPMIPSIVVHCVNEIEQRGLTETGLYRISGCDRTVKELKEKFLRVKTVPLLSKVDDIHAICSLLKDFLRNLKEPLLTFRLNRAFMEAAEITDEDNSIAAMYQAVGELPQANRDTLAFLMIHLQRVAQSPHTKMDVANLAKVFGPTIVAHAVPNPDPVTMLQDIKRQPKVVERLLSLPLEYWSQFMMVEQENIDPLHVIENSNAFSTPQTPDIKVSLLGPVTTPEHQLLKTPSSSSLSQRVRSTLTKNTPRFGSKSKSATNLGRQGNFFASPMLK

inhibition, inactive:
CCN1CCN(C(=O)c2ccccc2Nc2ccc(SC(F)F)cc2)CC1 9.86%
CCCCCC(=O)Nc1cccc(S(=O)(=O)NC2=NCCC2)c1 6%
O=C(NCc1ccccn1)c1ccc(NS(=O)(=O)c2cccc(Cl)c2)cc1 2.91%
CC1CN(Cc2nc3c(c(=O)n(C)c(=O)n3C)n2CC(O)CO)CC(C)O1 (stereo unspecified) 1.13%
CC(NC(=O)C(C)N1CCN(Cc2ccccc2)CC1)c1ccccc1 (stereo unspecified) 4.7%
CC(NC(=O)C(C)N1CCN(Cc2ccccc2)CC1)c1ccc(F)cc1 (stereo unspecified) 4.63%
CCn1c(SCC(=O)Nc2cccc(F)c2)nc2c(c1=O)SC(C)C2 (stereo unspecified) 3.97%
Cc1ccc(-n2ccnc(SCC(=O)NC3CCCCC3)c2=O)cc1F 7.99%
Cc1ccc(O)c(NC(=O)c2cc(-c3cccs3)on2)c1 5.43%
O=C(Nc1cccc(Cl)c1)c1nc[nH]c1C(=O)NCCN(CCNC(=O)c1[nH]cnc1C(=O)Nc1cccc(Cl)c1)CCNC(=O)c1[nH]cnc1C(=O)Nc1cccc(Cl)c1 10.4%
O=C(c1cc(C2CC2)nn1-c1ccccc1)N1CCN(S(=O)(=O)c2ccc(F)cc2)CC1 4.93%
COc1ccc2[nH]cc(CCNC(C)=O)c2c1 -0.52%
COc1cc2c(CCNC(C)=O)c[nH]c2cc1Cl 7.18%
O=C(C1CCN(C2CCN(Cc3ccc4c(c3)CCO4)CC2)CC1)N1CCOCC1 3.51%
COc1ccc(CCNC(=O)C2CCN(S(=O)(=O)c3ccc(C)cc3)CC2)cc1OC -4.11%
COc1cccc(N(CC(=O)NC2CCCCC2)C(=O)Cn2nnc(-c3ccc(C)o3)n2)c1 -3.15%
Cc1ccsc1/C=N/NC(=O)c1cccc(S(=O)(=O)Nc2ccccc2Cl)c1 13.6%
CC(Cn1cncn1)C(=O)N1CCN(S(=O)(=O)c2ccccc2)CC1 (stereo unspecified) 5.09%
Cc1csc(=O)n1CC(=O)OC(C)C(=O)Nc1cccc(Cl)c1 (stereo unspecified) 5.89%
CC(=O)Nc1ccc(NC(=O)C(C)OC(=O)CCN=C2NS(=O)(=O)c3ccccc32)cc1 (stereo unspecified) 7.31%
CC(OC(=O)c1cccc(N2C(=O)c3ccccc3C2=O)c1)C(=O)Nc1ccc(N(C)C)cc1 (stereo unspecified) 5.16%
Cc1csc(=O)n1CC(=O)OC(C)C(=O)Nc1ccc(F)c(F)c1F (stereo unspecified) 7.87%
Cc1ccc(-n2c(Cc3cccn3C)nnc2SCC(=O)N2CCc3ccccc32)cc1 19%
CCN(Cc1ccccc1)C1CCN(Cc2ccccc2)CC1 -17.1%
COc1cc(OC)c(OC)cc1CN1CCN(c2ccccc2OC)CC1 19.5%
CSc1ccc(CN2CCCCCC2)cc1 18.5%
CSc1ccc(/C=N/N2CCN(Cc3ccccc3Cl)CC2)cc1 0.33%
COc1ccccc1CN1CCCCCC1 24.6%
CCN(Cc1ccccc1)C(=O)C1CCN(Cc2ccc(SC)cc2)CC1 23.2%
COc1cc(OC)c(OC)cc1CN1CCN(c2ccc(F)cc2)CC1 10.3%
COc1cc(OC)c(OC)cc1CN1CCN(Cc2cccn2C)CC1 31.5%
Cc1noc(C)c1COC(=O)c1ccccc1Sc1ccccc1C#N 3.85%
CCOc1ccc(CCN2C(=S)N([C@@H](CC(C)C)CN3CCCC3CN3C(=S)NC[C@@H]3Cc3ccc(O)cc3)C[C@@H]2Cc2ccc(O)cc2)cc1 (stereo partly specified) 10.2%
O=C(OC(C(=O)NCc1ccccc1)c1ccccc1)c1ccco1 (stereo unspecified) 5.58%
Cc1cccn2cc(CNS(=O)(=O)c3cccc(F)c3)nc12 7.85%
O=C(CCc1nc2ccccc2[nH]1)N1CCN(C(=O)c2ccco2)CC1 -2.14%
CCC(C)[C@H](NC(=O)NCc1ccc(OC)c(OC)c1)C(=O)O (stereo partly specified) 11.4%
Cc1ccc2nc(SCc3nnc(-c4ccccc4)o3)[nH]c2c1 12.2%
CCOC(=O)C1(Cc2ccccc2C)CCCN(C(=O)c2ccc3nccnc3c2)C1 (stereo unspecified) 7.5%
CCN(c1ccccc1)S(=O)(=O)c1ccc(C(=O)NCCCN2CCOCC2)cc1 8.29%
O=C(NNC(=O)c1ccccc1[N+](=O)[O-])c1ccc(NC(=O)c2ccccc2)cc1 12.4%
O=C(N/C=C\n1cnc2cc(C(F)(F)F)ccc21)c1ccc([N+](=O)[O-])cc1 6.01%
CS(=O)(=O)c1ccc(Cl)c(NC(=O)CN2CCN(C(=O)c3cccs3)CC2)c1 3.52%
c1ccc(N2CCN(c3nc4ccccc4n4nnnc34)CC2)cc1 2.04%
O=C(NCc1cccc(F)c1)C1CCC(=O)N(CCc2cccc(F)c2)C1 (stereo unspecified) 0.03%
COc1cccc(C(CC(=O)NCc2ccco2)NS(=O)(=O)c2ccc(C)cc2)c1OC (stereo unspecified) 2.02%
O=C(COC(=O)c1ccccc1C(=O)c1ccc(Cl)cc1)NCC1CCCO1 (stereo unspecified) 3.71%
COc1ccccc1CN1CCSCC1 23.4%
COc1ccc(S(=O)(=O)N2CCN(Cc3ccccc3OC)CC2)cc1 11.4%
O=C(Nc1ccccc1)Nc1nncs1 9.87%
O=c1[nH]n(-c2ccc(Cl)cc2)c2ncccc12 31.6%
O=c1[nH]n(-c2ccc(F)cc2)c2ncccc12 15.2%
CC(C)=N/N=c1\scc(C)n1Cc1ccco1 6.39%
Cc1cs/c(=N\N=C\c2ccccc2)n1Cc1ccco1 7.87%
C[C@H](CO)N1C[C@H](C)[C@@H](CN(C)C(=O)Nc2ccc(C(F)(F)F)cc2)Oc2c(NC(=O)CCC(F)(F)F)cccc2C1=O 3.3%
Cc1cccc(C(=O)c2cn[nH]c2-c2ccc(C)cc2O)c1 4.53%
Cc1ccc(CNC(=O)C(=O)NCCC2CCCCN2S(=O)(=O)c2ccccc2)cc1 (stereo unspecified) 9.49%
Cc1ccccc1CNC(=O)CCn1nc(C)c2c(C)n(-c3ccccc3)nc2c1=O 13.3%
O=C(NC(=S)Nc1cccc2cc(O)ccc12)c1ccco1 23.9%
CCCC(=O)NC(=S)Nc1ccccc1F 5.15%
O=C(NC(=S)Nc1cccc2ncccc12)c1ccco1 -0.13%
O=C(COc1ccccc1)NC(=S)Nc1cccc2c(O)cccc12 17.9%
CCc1noc(C)c1C(=O)Nc1cccc2ncccc12 3.52%
O=C(COC(=O)Cc1ccc(Cl)cc1)NCc1cccs1 6.22%
COC(=O)c1ccccc1COn1c(=O)c(C)[n+]([O-])c2ccccc21 6.87%
CSc1nc(C)c2c(n1)N(c1ccc(F)cc1)CC2 11.7%
COc1ccc(N2CCc3c(C)nc(SC)nc32)cc1 2.67%
Cc1ccc(Cl)cc1N1CCN(S(=O)(=O)N2CCCCC2)CC1 8.42%
CN(c1ccccc1)S(=O)(=O)c1cccc(C(=O)NCc2ccccc2)c1 5.13%
CN(C)S(=O)(=O)c1cccc(C(=O)NCCc2ccccc2)c1 10.5%
CC(C)(C)NC(=O)C(c1ccccn1)N(C(=O)c1csnn1)C1CCCCC1 (stereo unspecified) 2.75%
CCOC(=O)C1(Cc2ccccc2)CCN(Cc2csc(C(C)=O)c2)CC1 3.47%
O=C(CCCC(=O)c1ccccc1)Nc1ccc(F)cc1 4.81%
O=C(CC(c1ccccc1)c1ccccc1)Nc1ccc(C(=O)O)cc1 13.2%
CC(=O)Nc1ccc(NC(=O)CC(c2ccccc2)c2ccccc2)cc1 11.3%
CC(=O)c1ccc(NC(=O)CCCC(=O)c2ccccc2)cc1 8.95%
Cc1c(OCC(=O)N[C@@H](CSCc2ccccc2)C(=O)O)ccc2c3c(c(=O)oc12)CCC3 4.52%
CC(=O)c1cccc(-c2ccc3c(=O)[nH]c(Nc4ccccc4)cc3c2)c1 0.61%
COc1cc(-c2cc(-c3ccccc3)nc(SCC(=O)Nc3nccs3)c2C#N)cc(OC)c1OC -0.01%
CCS(=O)(=O)Nc1cccc(C2=NN(S(=O)(=O)c3ccc(C)cc3)C(c3cccs3)C2)c1 (stereo unspecified) -1.77%
CN1OC[C@@H]2CN(C(=O)CCc3ccccc3)[C@H](c3cccc(-c4ccc(C#N)cc4)c3)C[C@@H]21 4.81%
O=C(N1CCOCC1)N1CCN(C(c2ccccc2)c2ccccc2)CC1 5.11%
CC(C)Cc1nc(SCC(=O)NCC2CCCO2)c2c(=O)n(C)c(=O)n(C)c2n1 (stereo unspecified) 5.52%
Cc1ccc(N2CCN(S(=O)(=O)c3ccc(C)cc3)CC2)cc1 8.85%
COc1cccc(N2CCN(S(=O)(=O)c3ccc4ccccc4c3)CC2)c1 -3.05%
Cc1cc(C)c(C)c(S(=O)(=O)N2CCN(C)CC2)c1C 9.5%
Cc1cc(C)c(C)c(S(=O)(=O)N2CCN(c3ccccn3)CC2)c1C 6.39%
Cc1ccc(C(=O)O)cc1S(=O)(=O)N1CCC(C(=O)O)CC1 3.35%
Cc1ccc(S(=O)(=O)N2CCN(CC(=O)N3CCOCC3)CC2)cc1 6.79%
Cc1cc(C)c(C)c(S(=O)(=O)N2CCC(C(=O)N3CCN(c4ccc(F)cc4)CC3)CC2)c1C 3.44%
CC(=O)c1ccc(N2CCN(S(=O)(=O)c3ccc4ccccc4c3)CC2)cc1 1.69%
